# Measurements as given in PubChem BioAssay AID1276 (Columbia University Molecular Screening Center, 2008).
# Hit rate of the full screen: of about 190,000 compounds, about 2,000 (1.1%) were called active. Shown is part of a subset that was picked to be rich in actives. Unmarked numbers belong to inactive results.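 Rule for the calls: active = activation above a set limit, based on mean plus 3 SD of controls (cut at about 140% in these data); inconclusive = one replicate above the limit, the other below; inactive = the rest.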
# Assay: activators of APP 5'UTR luciferase reporter, primary screen, SH-SY5Y cells (AID 1276)
# Conditions: SH-SY5Y APP 5'UTR luciferase reporter, luminescence; at 2 µM; stronger effect = higher value; zero percent = DMSO vehicle wells
row,Structure (SMILES),activation
1,CCn1ccnc1CN(C)Cc1nc(-c2ccc3c(c2)OCO3)no1,14.5%
2,Cc1cccc(NC(=O)c2nnn(-c3cccc(C(F)(F)F)c3)c2N)c1,27.1%
3,O=C(c1cccc(C(=O)N2CCc3ccccc32)n1)N1CCc2ccccc21,-32.2%
4,COCCNc1nc2nonc2nc1N1CCCC1c1nccs1 (stereo not given),2.4%
5,COc1ccc(C2=NOC3(CC(=O)N(c4ccc(C)cc4)C3=O)C2)cc1 (stereo not given),-3.01%
6,COc1ccc(C)cc1NC(=O)CSc1nc(SC)ns1,-17.1%
7,COc1ccc2oc(-c3cccc(NC(=O)CSc4ccc(Cl)cc4)c3)nc2c1,48.5%
8,CCc1ccc(NC2Nc3cc(C)nn3S2)cc1 (stereo not given),166% (active)
9,C/C(=N/NC(=O)CCc1ccccc1)c1ccco1,10.2%
10,CC1=NNC(=O)C1CCC(=O)N/N=C\c1cccc(Cl)c1 (stereo not given),0.72%
11,CN(C)CCn1c(=S)[nH]c2ccc(Cl)cc2c1=O,-6.45%
12,Cc1cnc(C(=O)N2CCCC(C(=O)c3ccc(C(F)(F)F)cc3)C2)cn1 (stereo not given),23%
13,Cc1cc(C)nc(N2CCC(C(=O)Nc3ccc4c(c3)OCCO4)CC2)n1,2.98%
14,Cc1ccnc(Nc2nc3ccccc3s2)n1,127%
15,O=C(OCc1ccc([N+](=O)[O-])cc1)c1ccccn1,-1.07%
16,Cc1ccc(C(=O)NNC(=O)c2cccs2)cc1,38.8%
17,CCS(=O)(=O)c1ccc2oc(SCC(=O)N3c4ccccc4CC3C)nc2c1 (stereo not given),12.2%
18,CCOCCCNC(=O)C(=O)NCCCOCC,-1.33%
19,COC(=O)c1sc(NC(=O)c2ccc(OC)cc2OC)nc1C,137% (active)
20,COc1ccc(OCCNS(=O)(=O)Cc2ccccc2)cc1,8.23%
21,O=C(Nc1ccc2oc(-c3ccccc3F)nc2c1)c1ccco1,146% (active)
22,COc1ccc(/C=N/N=C/c2c[nH]c(=O)c(C#N)c2Nc2ccccc2)cc1,-8.9%

row,Structure (SMILES),activation
1,CC1=CC=CC2=N/C(=N\S(=O)(=O)c3ccc(F)cc3F)c3ccccc3CN12,27%
2,CCOc1ccc2nc(SC(CC)C(=O)Nc3cc(C)on3)sc2c1 (stereo not given),1.9%
3,Cc1cccc(C)c1OCC(=O)NC(Cc1c[nH]c2ccccc12)C(=O)O (stereo not given),10.3%
4,COc1cccc(/C=C/C(=O)Nc2ccc3c(c2)OCCO3)c1,168% (active)
5,CCC1(C(=O)c2ccccc2)C(c2cccc([N+](=O)[O-])c2)C1(C(=O)OC)C(=O)OC (stereo not given),-17.3%
6,Cc1cccc(N(CC(=O)Nc2ccc(-c3nc4ccc(C)cc4s3)cc2)S(C)(=O)=O)c1,104%
7,O=C(Nc1cccn(Cc2ccccc2Cl)c1=O)NC1CCCCC1,19.9%
8,Cc1ccc(NC(=O)c2cc(-c3ccc(C)o3)nc3ccccc23)nc1,-0.92%
9,CSCC[C@H](NC(=O)NC1CCCC1)C(=O)O,-20.9%
10,O=C(Nc1ccn(Cc2ccccc2)n1)c1cccc(F)c1,197% (active)
11,CC(NC(=O)COC(=O)c1cc(=O)[nH]c2ccccc12)c1ccccc1 (stereo not given),-4.94%
12,c1ccc(Nc2nc(-c3ccncc3)cs2)nc1,158% (active)
13,CC(=O)n1cc([C@@H]2C=C(C(=O)N3CCN(Cc4ccc5c(c4)OCO5)CC3)O[C@H](OCc3ccc(CO)cc3)C2)c2ccccc21,-22.2%
14,CC(=O)c1ccc(S(=O)(=O)Nc2ccc(C(=O)NCC(c3ccccc3)N(C)C)cc2)cc1 (stereo not given),-1.54%
15,Cc1ccc(NS(=O)(=O)c2cccs2)cc1S(=O)(=O)N1CCCCCC1,13.7%
16,O=C(Nc1cccc(Cl)c1)c1cc([N+](=O)[O-])ccc1N1CCN(CCO)CC1,-1.04%
17,Cc1cccc(C(=O)c2cccc(C)c2)c1,7.97%
18,Cc1cc([N+](=O)[O-])ccc1NC1CCCC1,-0.84%
19,COc1ccc2nc(Nc3nc(-c4cc5ccccc5oc4=O)cs3)sc2c1,33%
20,O=C(O)/C=C/c1cn(-c2ccccc2)nc1-c1cccs1,-9.09%
21,Cc1nn(Cc2ccc(F)cc2)c(C)c1NC(=O)c1cccnc1Cl,10.3%
22,O=C(Nc1nc2ccc([N+](=O)[O-])cc2s1)c1ccc(S(=O)(=O)N2CCCc3ccccc32)cc1,2.11%

row,Structure (SMILES),activation
1,CN1CCN(c2nc(Nc3ccc(O)cc3)nc3ccccc23)CC1,18.9%
2,COc1ccccc1OCc1nc2ccccc2s1,142% (active)
3,COc1ccc(Nc2ncc(F)c(N3CCOCC3)n2)cc1,153% (active)
4,COc1ccc(-n2nnnc2-c2nc3ccccc3s2)cc1,237% (active)
5,O=C(NCCc1ccccn1)c1cc(-c2ccc(Cl)cc2)nc2ccccc12,-9.75%
6,O=C(O)Cc1sc(-c2ccc(C(=O)O)cc2)nc1-c1ccccc1,19.5%
7,Cc1cccc(OCCC(=O)Nc2cc(S(=O)(=O)N3CCCCC3)ccc2N2CCOCC2)c1,11.1%
8,O=c1oc2ccccc2cc1-c1csc(Nc2ccc(O)cc2)n1,61%
9,C/C(=C\C(=O)c1ccc(Br)cc1)N1CCCCC1,-20.4%
10,CCOC(=O)c1c(/N=C/C2C(=O)CC(C)(C)CC2=O)sc(C)c1C,2.63%
11,CC(=O)Nc1cccc(-c2csc(Nc3cccc(C)n3)n2)c1,177% (active)
12,Cn1nnnc1SCC(=O)NNC(=O)c1ccc(Br)cc1,-3.54%
13,CCc1nnc(NC(=O)CSc2nc(SC)ns2)s1,542% (active)
14,CC(C)(C)NS(=O)(=O)c1ccc(NC(=O)NC2CCCCC2)cc1,-13.3%
15,O=C(O)c1ccc2c(c1)C(=O)N(NC(=O)c1ccc(O)cc1)C2=O,-2.99%
16,C/C(=N\Nc1nc2ccccc2[nH]1)c1cccs1,150% (active)
17,O=c1cc(CSc2ccc(Cl)cc2)nc(N2CCOCC2)[nH]1,6.36%
18,COc1cccc(N(Cc2nnc3n2CCCCC3)C(=O)Nc2ccccc2F)c1,3.63%
19,Cc1cccc(NC(=O)Nc2ccc3c(c2)OCO3)n1,137% (active)
20,COc1cccc(N(C(=O)C2COc3ccccc3O2)C(C(=O)NC2CCCCC2)c2ccc(O)cc2)c1 (stereo not given),-0.98%
21,O=C(CN1C(=O)c2cccc3cccc1c23)Nc1ccccc1,-9.88%
